Most compounds without a hit are left out; they make up all but 8.8% or so of the library.
KB-3-1 tox = kills parental KB-3-1 adenocarcinoma cells | KB-3-1 viability, CellTiter-Glo ATP luminescence, 72 h | Potency, µM (titrated, usually from 46.1 µM), actives largely listed as cytotoxic | 400,000 compounds, 1.4% hits | AID 1347075; also: nearly all actives have a fitted effect of over 60% in size
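Viability of parental KB-3-1 cells, measured by CellTiter-Glo luminescence, followed a 72 h incubation at 37 °C with pinned compounds in phenol-red-free DMEM containing 10% FBS.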
IL-1B inflam inh = blocks inflammasome-driven IL-1 beta release | THP-1 LPS/ATP IL-1B secretion, AlphaLISA, 16 h; stronger effect = lower value | activity change, % at 57.5 µM | 360,000 compounds, 4.7% hits; in the data active = activity change below about -50%; inconclusive = mostly about -30% to -49%
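Secreted IL-1B measured by AlphaLISA bead assay after 16 h compound exposure of THP-1 cells; compounds (final up to 57.5 uM) added 1 h before LPS (250 ng/mL) and ATP (1.25 mM) stimulation; lower signal means less secretion.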
HT1080-NT tox = kills 2HG-producing HT-1080-NT fibrosarcoma cells; 360,000 compounds, 1.6% hits; HT-1080-NT fibrosarcoma viability, CellTiter-Glo ATP luminescence, 48 h; Potency, µM (series often up to 46.1 µM), usual class: cytotoxic;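 also: NT is the 2HG producing partner of a matched IDH1 knockdown line; nearly all actives have a fitted effect of over 55% in size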
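Luminescent CellTiter-Glo readout after 48 hours of compound exposure at 37 degrees C defined viability of HT-1080-NT cells. Activity was normalized to DMSO wells and cell-free media wells; concentration-response curves were fitted and assigned curve classes.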
HT1080 IDH1KD tx = kills HT-1080 cells with IDH1 knockdown | HT-1080 IDH1 knockdown viability, ATP luminescence, 48 h | Potency, µM (highest dose often 46.1 µM), actives largely listed as cytotoxic | 360,000 compounds, 2% hits | AID 686971
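Viability of IDH1-knockdown HT-1080 fibrosarcoma cells was assessed by CellTiter-Glo after 48 h at 37 °C with titrated compound; concentration-effect curves were classified by fit quality and response size.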
KB-V1 cytotox = KB-V1 MDR subline cytotoxicity; AID 1347076; Potency, µM (titrated, usually from 46.1 µM), actives largely listed as cytotoxic; 400,000 compounds, 3.4% hits; KB-V1 MDR cells viability, CellTiter-Glo, 72 h; also: nearly all actives have a fitted effect of over 60% in size
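KB-V1, DMEM (no phenol red) + 10% FBS; cpd pin-transferred, titration series; 72 h, 37 degrees C; CellTiter-Glo, luminescence. Data normalized, curve-fit.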
Each line names hits and unclear results; the compound was inactive in the other large screens; ! = repeats disagree. Unless noted, calls follow the shape of the dose curve; as a rule, active = well fitted curve in the direction sought with a large enough effect; inconclusive = small, poorly fitted or top-dose-only effect, or another doubt; inactive = no such curve, though single readings can be large; an effect the other way counts as inactive or inconclusive.

COc1cc(/C=C2/SC(=Nc3ccc(O)cc3)NC2=O)ccc1O	KB-3-1 tox 9.2µM, IL-1B inflam inh inconclusive, HT1080-NT tox 0.651µM, HT1080 IDH1KD tx 1.16µM, KB-V1 cytotox inconclusive
Cc1ccc2[nH]c(O)c(N=Nc3nc4ccccc4s3)c2c1	KB-3-1 tox inconclusive, HT1080-NT tox inconclusive, KB-V1 cytotox 13µM
CC(Oc1ccc(Cl)cc1Cl)C(=O)NCCC1=CCCCC1 (stereo not drawn)	IL-1B inflam inh -57
Cc1ccc2c(c1)CCCN2C(=O)c1ccoc1C	HT1080-NT tox 22µM, HT1080 IDH1KD tx inconclusive, KB-V1 cytotox inconclusive
Cc1ccc2[nH]cc(CCNC(=O)c3cccs3)c2c1	IL-1B inflam inh -75
N#C/C(=C\c1ccc(F)c(F)c1)C(=O)NC1CCCCC1	IL-1B inflam inh inconclusive, KB-V1 cytotox inconclusive
O=C(CN1CCN(c2ccccn2)CC1)N1c2ccccc2Sc2ccc(C(F)(F)F)cc21	KB-3-1 tox inconclusive, HT1080 IDH1KD tx inconclusive, KB-V1 cytotox inconclusive
CCOc1ccccc1NC(=O)C(=O)CC(=O)c1ccc(OC)cc1	KB-V1 cytotox 16µM
CC1(C)Cc2nc3sc4c(=O)n(Cc5ccccc5)cnc4c3cc2CS1	KB-V1 cytotox 8.2µM
S=c1[nH]nc(-c2ccccc2)n1/N=C/c1ccc(-c2ccccc2Cl)o1	HT1080 IDH1KD tx inconclusive, KB-V1 cytotox 13µM
Cc1ccc(NC(=O)COc2ccccc2CNC(C)(C)CC(C)(C)C)cc1	KB-3-1 tox inconclusive, IL-1B inflam inh -105, HT1080-NT tox inconclusive, HT1080 IDH1KD tx inconclusive, KB-V1 cytotox inconclusive
CCOC(=O)/C(=C/C=C1\Sc2cc(C)c(C)cc2N1CC)C(C)=O	KB-3-1 tox inconclusive, IL-1B inflam inh -92.5, KB-V1 cytotox inconclusive
Cc1nc(/C=C/c2ccccc2)[nH]c(=O)c1-c1ccccc1	KB-3-1 tox inconclusive, HT1080-NT tox inconclusive, KB-V1 cytotox 18µM
NNc1nc(-c2ccccc2)c2cc(Br)ccc2n1	HT1080 IDH1KD tx inconclusive
CCn1c2ccccc2c2nnc(SCC(=O)NC(CC(C)C)C(=O)OC)nc21 (stereo not drawn)	KB-V1 cytotox 5.17µM
CCCCOP(=O)(OCCCC)C1(C)CC(=O)CC(C)(C)C1 (stereo not drawn)	KB-V1 cytotox inconclusive
N=c1oc2ccccc2cc1-c1nc(-c2ccccc2)cs1	KB-V1 cytotox 23µM
Cc1ccc2[nH]cc(CCNC(=O)c3ccco3)c2c1	none
CCOc1ccccc1NC(=O)C(c1ccccc1)N1CCN(C(=O)c2ccco2)CC1 (stereo not drawn)	KB-3-1 tox inconclusive
Cc1ccc(NC(=O)c2sc3ncn(Cc4cccc(F)c4)c(=O)c3c2C)c(Br)c1	none (no result: IL-1B inflam inh, HT1080-NT tox, HT1080 IDH1KD tx)
COc1ccc(C(CNC(=O)c2cccc(S(=O)(=O)Nc3cccc(C)c3)c2)N2CCOCC2)cc1 (stereo not drawn)	KB-V1 cytotox 21µM
COc1cccc(NC(=O)c2cc(-c3cccnc3)nc3c(Cl)cccc23)c1	HT1080 IDH1KD tx inconclusive, KB-V1 cytotox 2.9µM
Cc1cc2oc(=O)c(CC(=O)NCCCN(C)C)c(C)c2c2occ(C(C)(C)C)c12	KB-3-1 tox inconclusive, IL-1B inflam inh -98, HT1080-NT tox 18µM, HT1080 IDH1KD tx 5.8µM, KB-V1 cytotox inconclusive
COc1ccc(N2CCN(C(=S)NCCc3ccccc3)CC2)cc1	none
O=C(CC1SC(=Nc2ccccc2)N(CCc2ccccn2)C1=O)Nc1ccc(F)cc1 (stereo not drawn)	HT1080-NT tox inconclusive, HT1080 IDH1KD tx inconclusive
Cc1ccc(OCCSc2nc3ccc(NC(=O)c4ccc5c(c4)OCO5)cc3s2)cc1	none (no result: IL-1B inflam inh, HT1080-NT tox, HT1080 IDH1KD tx)
CCOC(=O)Cn1cc(C(=O)C2CC2)c2ccccc21	none
CC(=O)Nc1ccc(Nc2ncnc3c2cnn3-c2ccccc2)cc1	KB-3-1 tox inconclusive, KB-V1 cytotox inconclusive
CCOC(=O)c1[nH]ncc1CN1CCc2ccc(NC(=O)C3CCCO3)cc2C1 (stereo not drawn)	KB-V1 cytotox inconclusive
CC1=CC2C(C(O)CC3(C)C2CC(C)C32OCOC23COCO3)C2(C)C/C(=C\O)C(=O)C=C12 (stereo not drawn)	KB-3-1 tox inconclusive, IL-1B inflam inh -103.5, HT1080-NT tox 18.4µM, HT1080 IDH1KD tx 7.31µM, KB-V1 cytotox inconclusive
COC(=O)c1c(NC(=O)CN2CCN(Cc3ccc4c(c3)OCO4)CC2)sc(C)c1C	KB-3-1 tox inconclusive, IL-1B inflam inh -76, HT1080-NT tox inconclusive, HT1080 IDH1KD tx inconclusive, KB-V1 cytotox inconclusive
CCOc1cc(NC(=S)NCCc2ccccc2)c(OCC)cc1NC(C)=O	none
CCOC(=O)N1CCN(Cc2ccc3c(c2)OCO3)CC1	none
Cc1nc2c(C(F)(F)F)cccc2c2c1CCS2	none
O=C(Nc1nc2ccccc2n1Cc1ccc(Cl)cc1)c1ccco1	none
c1coc(-c2nn3c(Cn4nnc5ccccc54)nnc3s2)c1	KB-V1 cytotox 13µM
O=C(c1ccc(S(=O)(=O)N2CCCCCC2)cc1)N1CCN(Cc2ccccc2)CC1	IL-1B inflam inh inconclusive, KB-V1 cytotox inconclusive
Cc1cc2cc(CN(Cc3cccs3)C(=S)NCc3ccco3)c(=O)[nH]c2cc1C	KB-3-1 tox inconclusive
O=C1NC2c3c(I)sc(I)c3C(=O)C2O1 (stereo not drawn)	KB-3-1 tox inconclusive, IL-1B inflam inh -56, HT1080-NT tox inconclusive, HT1080 IDH1KD tx inconclusive
Cc1ccn2c(=O)nc(SCC(=O)N3CCCCC3)nc2c1	none
CCCCOc1ccc(C(=O)NCCc2sc(-c3cccc(F)c3)nc2C)cc1	KB-V1 cytotox inconclusive (no result: IL-1B inflam inh, HT1080-NT tox, HT1080 IDH1KD tx)
CCCOC(=O)C1=C(C)NC2=C(C(=O)CCC2)C1c1cccs1 (stereo not drawn)	KB-V1 cytotox 23µM
COc1cc(-c2noc(C)c2/C=C/c2ccc(N)cc2)cc(OC)c1OC	KB-3-1 tox 0.26µM!, HT1080-NT tox 0.58µM, HT1080 IDH1KD tx 0.92µM, KB-V1 cytotox 0.58µM!
O=C(NCc1ccncc1)C1Cc2c(-c3ccccc3Oc3ccccc3)ccnc2O1 (stereo not drawn)	IL-1B inflam inh -59, HT1080-NT tox inconclusive
CCc1ccc(/C=C2\SC(N3CCCC3)=NC2=O)cc1	IL-1B inflam inh -60.4, KB-V1 cytotox inconclusive
c1ccc(CN2CN=C(Nc3nc4ccccc4s3)NC2)cc1	none
Cc1ccc(NC(=O)c2cccc(C(F)(F)F)c2)cc1NC(=O)c1[nH]cnc1C(N)=O	none
COc1ccc(CCCNC(=O)C2Cc3c(-c4cccc(C(C)=O)c4)ccnc3O2)cc1 (stereo not drawn)	KB-3-1 tox 6.5µM, HT1080-NT tox inconclusive, HT1080 IDH1KD tx inconclusive, KB-V1 cytotox 21µM
c1ccc(-c2nnc(-c3ccccn3)nn2)nc1	none
C=CC[C@@H](CC(=O)N[C@H](CO)Cc1ccccc1)C(=O)N[C@@H](COC(=O)[C@@H](CC=C)CC(=O)OC(C)(C)C)Cc1c[nH]c2ccccc12	none
CCN(CC)CCN(Cc1cc2ccc(C)cc2[nH]c1=O)C(=S)Nc1ccccc1C(=O)OC	KB-3-1 tox inconclusive, IL-1B inflam inh -77, HT1080-NT tox inconclusive, HT1080 IDH1KD tx 18µM, KB-V1 cytotox inconclusive
